{"source": "ChEMBL document CHEMBL3433997", "about": "“St. Jude Leishmania screening dataset” (2016)", "data": [{"target": "Hexose transporter 1 (Plasmodium falciparum) (UniProt O97467)", "experiment": "ST_JUDE_LEISH: Cytotoxicity at 2uM final concentration against transgenic Leishmania Mexicana promastigotes LmPfHT that are glucose transport deficient and complemented with the Plasmodium falciparum hexose transporter. Activity is measured by DNA content using SYBR green in vitro", "type": "functional", "units": {"inhibition": "%"}, "values": [{"smiles": "CN1CCN(CC(=O)Nc2cccc(-c3cccc(-c4nc5cc(F)ccc5[nH]4)c3)c2)CC1", "inhibition": 1.22}, {"smiles": "COCCOc1ccc(Nc2nccc(-c3c(-c4cccc(NC(=O)c5c(F)cccc5F)c4)nn4ccccc34)n2)cc1F", "inhibition": 10.9}, {"smiles": "CC1(C)NC(N)=NC(=N)N1OCc1ccc(-c2ccccc2)cc1", "inhibition": 5.93}, {"smiles": "Cc1cc(N[C@@H](CC(C)C)C(=O)NCc2cccs2)nc(Nc2ccccc2)n1", "inhibition": 3.95}, {"smiles": "Cn1nc(C(F)(F)F)c(-c2ccc(F)cc2)c1NC(=O)Nc1ccc(F)cc1", "inhibition": 4.67}, {"smiles": "SC(=Nc1ccc2c(c1)OCCO2)NN=Cc1ccccn1", "inhibition": -0.16}, {"smiles": "CCCCCCCCNc1c2ccc(Cl)cc2nc2ccc(OC)cc12", "inhibition": 7.51}, {"smiles": "COc1cccc(NC(=O)CSc2nc(-c3ccccc3Cl)ns2)c1", "inhibition": 4.86}, {"smiles": "O=C(NCCCCCN1CCC(c2ccc(O)cc2)CC1)c1ccc(-c2ccccc2)cc1", "inhibition": 3.34}, {"smiles": "COc1ccc2nccc([C@@H](O)CN3CCC(NCC(=O)Nc4cc(F)cc(F)c4)CC3)c2n1", "inhibition": 47.2}, {"smiles": "CCCCCCNC(=O)C1Cc2c([nH]c3ccc(F)cc23)C2(CCN(Cc3ccccc3)CC2)N1", "note": "(stereo not given)", "inhibition": 9.28}, {"smiles": "Cc1cccn2c(=O)c3cc(C(=O)NC4CCCCC4)c(=N)n(CCCn4ccnc4)c3nc12", "inhibition": -2.23}, {"smiles": "O=C(Nc1cccc(-c2cccc(-c3nc4ccccc4[nH]3)c2)c1)c1ccncc1", "inhibition": 4.7}, {"smiles": "c1cncc(Oc2ccc(Nc3ccnc4cc(-c5cccc(CN6CCCCC6)c5)ccc34)cc2)c1", "inhibition": 2.51}, {"smiles": "O=C(N[C@H](Cc1ccc(Cl)cc1)C(=O)N1CCN(c2ccnc3cc(Cl)ccc23)CC1)[C@H]1Cc2ccccc2CN1", "inhibition": -0.43}, {"smiles": "O=c1cc(NCCCNCc2cc(F)cc(C(F)(F)F)c2)[nH]c2ccccc12", "inhibition": -0.14}, {"smiles": "Cc1cccc2nc(-c3cccc(-c4ccc(C(=O)N5CCCCC5C(C)O)cc4)c3)[nH]c12", "note": "(stereo not given)", "inhibition": 4.66}, {"smiles": "CN(C(=O)c1cc2c(-c3cncnc3)cccc2[nH]1)c1ccccc1", "inhibition": -0.81}, {"smiles": "COc1ccc(NC(=O)[C@H](Cc2ccccc2)Nc2nc(NCCN3CCCC3)ncc2C)cc1", "inhibition": 2.57}, {"smiles": "COc1ccc(CN2CCCC(N3CC4(OC3=O)c3ccccc3-c3ccccc34)C2)c(O)c1", "note": "(stereo not given)", "inhibition": 4.69}, {"smiles": "O=C(/C=C/c1ccc(Cl)c(Cl)c1)N1CCC(CCN2CCC(c3c[nH]c4cc5c(cc34)OCO5)CC2)CC1", "inhibition": 0.01}, {"smiles": "COc1ccc(C2CC(c3cccs3)=NN2C(=O)COc2cccc(C(C)=O)c2)cc1OC", "note": "(stereo not given)", "inhibition": -0.46}, {"smiles": "CC(C)n1c(CC2CCN(CC3CCN(C(=O)/C=C/c4ccc(Cl)c(Cl)c4)CC3)CC2)nc2ccccc21", "inhibition": -2.38}, {"smiles": "COc1cc2nc(N(C)CC3COc4ccccc4O3)nc(N)c2cc1OC", "note": "(stereo not given)", "inhibition": 1.69}, {"smiles": "Fc1ccc2[nH]c(-c3ccc(-c4ccc(CN5CCC(CCN6CCCCC6)CC5)cc4)s3)nc2c1", "inhibition": 3.85}, {"smiles": "Fc1ccc2[nH]c(-c3ccc(-c4ccc(CN5CCN(c6cnccn6)CC5)cc4)s3)nc2c1", "inhibition": 1.2}, {"smiles": "Oc1ccc(-c2ccccc2)cc1CN1CCCCC1", "inhibition": 5.51}, {"smiles": "NC(=O)c1ccc(NCC(=O)Nc2cccc(-c3cccc(-c4nc5cc(F)ccc5[nH]4)c3)c2)cc1", "inhibition": 1.39}, {"smiles": "CCNc1cc(C(=O)N[C@@H](Cc2ccccc2)[C@H](O)CNC(C)(C)CC(C)(C)C)c(F)c(N2CCCCS2(=O)=O)c1", "inhibition": -1.17}, {"smiles": "Nc1nc2c(ncn2OC[C@H](CO)OCP(=O)(O)O)c(=O)[nH]1", "inhibition": -1.69}, {"smiles": "CCN(CC)c1ccccc1CNC(=O)c1cc(Cl)c(N)cc1OC", "inhibition": 9.03}, {"smiles": "CCC1CCCCN1S(=O)(=O)c1ccc(NC(=O)c2cc(C)on2)cc1", "note": "(stereo not given)", "inhibition": 0.15}, {"smiles": "CNC(=O)NC1=NC(C)(C)N(OCCCOc2cc(Cl)c(Cl)cc2Cl)C(N)=N1", "inhibition": 11.8}, {"smiles": "COC(=O)c1ccc(-c2ccc(C(=O)NCC3CCN(c4nc(N)c5cc(OC)c(OC)cc5n4)CC3)cc2)cc1", "inhibition": 4.23}, {"smiles": "COc1ccc(CC(=O)Nc2ccc(Nc3nc(C)cc(N4CCCC4)n3)cc2)cc1", "inhibition": 51.5}, {"smiles": "O=C(/C=C/c1ccc(Cl)c(Cl)c1)NCCCCCCN1CCCN(C(=O)Nc2ccc(Cl)c(Cl)c2)CC1", "inhibition": 2.49}, {"smiles": "c1ccc(Nc2nc(-c3ccccn3)cs2)nc1", "inhibition": 0.38}, {"smiles": "CCCCOC(=O)C1=C(C)NC2=C(C(=O)CCC2)C1c1ccc(OC)c(Br)c1", "note": "(stereo not given)", "inhibition": -0.81}, {"smiles": "CN(C)C(CNC(=O)c1cc(-c2ccncc2)c(-c2ccc(NC(=O)Nc3cccc(Cl)c3)cc2)o1)c1ccccc1", "note": "(stereo not given)", "inhibition": 2.82}, {"smiles": "Clc1ccc(-c2cc(-c3csc(NCCN4CCOCC4)n3)on2)c(Cl)c1", "inhibition": 9.19}]}, {"target": "Glucose transporter (Leishmania mexicana) (UniProt O61059)", "experiment": "ST_JUDE_LEISH: Cytotoxicity at 2uM final concentration against transgenic Leishmania Mexicana promastigotes LmGT2 that are glucose transport deficient and complemented with the L. Mexicana glucose transporter 2. Activity is measured by DNA content using SYBR green in vitro", "type": "functional", "units": {"inhibition": "%"}, "values": [{"smiles": "CN1CCN(CC(=O)Nc2cccc(-c3cccc(-c4nc5cc(F)ccc5[nH]4)c3)c2)CC1", "inhibition": 3.51}, {"smiles": "COCCOc1ccc(Nc2nccc(-c3c(-c4cccc(NC(=O)c5c(F)cccc5F)c4)nn4ccccc34)n2)cc1F", "inhibition": 1.25}, {"smiles": "CC1(C)NC(N)=NC(=N)N1OCc1ccc(-c2ccccc2)cc1", "inhibition": 3.79}, {"smiles": "Cc1cc(N[C@@H](CC(C)C)C(=O)NCc2cccs2)nc(Nc2ccccc2)n1", "inhibition": 2.84}, {"smiles": "Cn1nc(C(F)(F)F)c(-c2ccc(F)cc2)c1NC(=O)Nc1ccc(F)cc1", "inhibition": 4.05}, {"smiles": "SC(=Nc1ccc2c(c1)OCCO2)NN=Cc1ccccn1", "inhibition": 8.54}, {"smiles": "CCCCCCCCNc1c2ccc(Cl)cc2nc2ccc(OC)cc12", "inhibition": 5.8}, {"smiles": "COc1cccc(NC(=O)CSc2nc(-c3ccccc3Cl)ns2)c1", "inhibition": 6.13}, {"smiles": "O=C(NCCCCCN1CCC(c2ccc(O)cc2)CC1)c1ccc(-c2ccccc2)cc1", "inhibition": 6}, {"smiles": "COc1ccc2nccc([C@@H](O)CN3CCC(NCC(=O)Nc4cc(F)cc(F)c4)CC3)c2n1", "inhibition": 58.1}, {"smiles": "CCCCCCNC(=O)C1Cc2c([nH]c3ccc(F)cc23)C2(CCN(Cc3ccccc3)CC2)N1", "note": "(stereo not given)", "inhibition": 7.57}, {"smiles": "Cc1cccn2c(=O)c3cc(C(=O)NC4CCCCC4)c(=N)n(CCCn4ccnc4)c3nc12", "inhibition": -4.98}, {"smiles": "O=C(Nc1cccc(-c2cccc(-c3nc4ccccc4[nH]3)c2)c1)c1ccncc1", "inhibition": 0.44}, {"smiles": "c1cncc(Oc2ccc(Nc3ccnc4cc(-c5cccc(CN6CCCCC6)c5)ccc34)cc2)c1", "inhibition": 2.68}, {"smiles": "O=C(N[C@H](Cc1ccc(Cl)cc1)C(=O)N1CCN(c2ccnc3cc(Cl)ccc23)CC1)[C@H]1Cc2ccccc2CN1", "inhibition": -2.58}, {"smiles": "O=c1cc(NCCCNCc2cc(F)cc(C(F)(F)F)c2)[nH]c2ccccc12", "inhibition": 4.38}, {"smiles": "Cc1cccc2nc(-c3cccc(-c4ccc(C(=O)N5CCCCC5C(C)O)cc4)c3)[nH]c12", "note": "(stereo not given)", "inhibition": 5.64}, {"smiles": "CN(C(=O)c1cc2c(-c3cncnc3)cccc2[nH]1)c1ccccc1", "inhibition": -0.72}, {"smiles": "COc1ccc(NC(=O)[C@H](Cc2ccccc2)Nc2nc(NCCN3CCCC3)ncc2C)cc1", "inhibition": 3.02}, {"smiles": "COc1ccc(CN2CCCC(N3CC4(OC3=O)c3ccccc3-c3ccccc34)C2)c(O)c1", "note": "(stereo not given)", "inhibition": 4.18}, {"smiles": "O=C(/C=C/c1ccc(Cl)c(Cl)c1)N1CCC(CCN2CCC(c3c[nH]c4cc5c(cc34)OCO5)CC2)CC1", "inhibition": -0.27}, {"smiles": "COc1ccc(C2CC(c3cccs3)=NN2C(=O)COc2cccc(C(C)=O)c2)cc1OC", "note": "(stereo not given)", "inhibition": -2.22}, {"smiles": "CC(C)n1c(CC2CCN(CC3CCN(C(=O)/C=C/c4ccc(Cl)c(Cl)c4)CC3)CC2)nc2ccccc21", "inhibition": -2.53}, {"smiles": "COc1cc2nc(N(C)CC3COc4ccccc4O3)nc(N)c2cc1OC", "note": "(stereo not given)", "inhibition": -0.97}, {"smiles": "Fc1ccc2[nH]c(-c3ccc(-c4ccc(CN5CCC(CCN6CCCCC6)CC5)cc4)s3)nc2c1", "inhibition": 4.98}, {"smiles": "Fc1ccc2[nH]c(-c3ccc(-c4ccc(CN5CCN(c6cnccn6)CC5)cc4)s3)nc2c1", "inhibition": 0.86}, {"smiles": "Oc1ccc(-c2ccccc2)cc1CN1CCCCC1", "inhibition": -0.56}, {"smiles": "NC(=O)c1ccc(NCC(=O)Nc2cccc(-c3cccc(-c4nc5cc(F)ccc5[nH]4)c3)c2)cc1", "inhibition": -1.25}, {"smiles": "CCNc1cc(C(=O)N[C@@H](Cc2ccccc2)[C@H](O)CNC(C)(C)CC(C)(C)C)c(F)c(N2CCCCS2(=O)=O)c1", "inhibition": -0.53}, {"smiles": "Nc1nc2c(ncn2OC[C@H](CO)OCP(=O)(O)O)c(=O)[nH]1", "inhibition": -1.85}, {"smiles": "CCN(CC)c1ccccc1CNC(=O)c1cc(Cl)c(N)cc1OC", "inhibition": 8.59}, {"smiles": "CCC1CCCCN1S(=O)(=O)c1ccc(NC(=O)c2cc(C)on2)cc1", "note": "(stereo not given)", "inhibition": 3.74}, {"smiles": "CNC(=O)NC1=NC(C)(C)N(OCCCOc2cc(Cl)c(Cl)cc2Cl)C(N)=N1", "inhibition": 11.6}, {"smiles": "COC(=O)c1ccc(-c2ccc(C(=O)NCC3CCN(c4nc(N)c5cc(OC)c(OC)cc5n4)CC3)cc2)cc1", "inhibition": 2.11}, {"smiles": "COc1ccc(CC(=O)Nc2ccc(Nc3nc(C)cc(N4CCCC4)n3)cc2)cc1", "inhibition": 16.1}, {"smiles": "O=C(/C=C/c1ccc(Cl)c(Cl)c1)NCCCCCCN1CCCN(C(=O)Nc2ccc(Cl)c(Cl)c2)CC1", "inhibition": -2.06}, {"smiles": "c1ccc(Nc2nc(-c3ccccn3)cs2)nc1", "inhibition": -2.43}, {"smiles": "CCCCOC(=O)C1=C(C)NC2=C(C(=O)CCC2)C1c1ccc(OC)c(Br)c1", "note": "(stereo not given)", "inhibition": -1.96}, {"smiles": "CN(C)C(CNC(=O)c1cc(-c2ccncc2)c(-c2ccc(NC(=O)Nc3cccc(Cl)c3)cc2)o1)c1ccccc1", "note": "(stereo not given)", "inhibition": 0.81}, {"smiles": "Clc1ccc(-c2cc(-c3csc(NCCN4CCOCC4)n3)on2)c(Cl)c1", "inhibition": 10.6}]}]}
